Reference: paper PMC6212790, “How bacterial xenogeneic silencer rok distinguishes foreign from self DNA in its resident genome”
In all, about 33,000 sequences were measured (“e-score”: median about -0.038, highest 2% from about 0.33 on). Only a selection was taken, and the highest values are over-represented in it overall.

What follows are sequences tested against T1, GST-Rok-C97-191 (Bacillus subtilis subsp. subtilis str. …, UniProt O34857 97-191) (assay: protein binding microarray; Rok is a gene silencer of Bacillus subtilis; high values mean tight binding). Conditions: protein: recombinant; tags: GST (pTH5325, pDEST15-Magic modified); dsDNA, one strand shown.
T1 sequence: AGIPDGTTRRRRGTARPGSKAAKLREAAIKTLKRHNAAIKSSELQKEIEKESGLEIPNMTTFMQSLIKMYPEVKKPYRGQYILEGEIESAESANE
Summary of the method: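 Each has a 25-mer constant primer and a 35-mer variable part from a de Bruijn sequence of order 10, covering every non-palindromic 8-mer at least 32 times (palindromic 16). Preference for each 8-mer is given as a rank-based, unitless enrichment score (E-score). Its range runs from 0.5 (most favored) to −0.5 (most disfavored).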

Row | Sequence | binding signal
1 | CGTAGGTA | 0.336 E-score
2 | GACAACTA | 0.295 E-score
3 | GTATACTA | 0.338 E-score
4 | AGTTAGAT | 0.196 E-score
5 | ATACTGAA | 0.0579 E-score
6 | ATATTAAA | 0.385 E-score
7 | ATATAGCC | 0.135 E-score
8 | ATACATAT | 0.377 E-score
9 | GCTATTAC | 0.285 E-score
10 | ATATAGTA | 0.438 E-score
11 | ACTGAAGT | 0.155 E-score
12 | GATAGTCA | 0.000914 E-score
13 | GTCTATCA | -0.0797 E-score
14 | AAATGTAA | 0.349 E-score
15 | CCCACTAG | 0.0169 E-score
16 | CCTAATAC | 0.14 E-score
17 | CGAACTAA | 0.135 E-score
18 | CGAGTGCG | -0.0584 E-score
19 | GATTTGTA | 0.176 E-score
20 | CCTAATAA | -0.00276 E-score
21 | ACTCGGTA | 0.286 E-score
22 | CTGTGAGA | -0.127 E-score
23 | AAGCGAGT | -0.052 E-score
24 | ATAGATTA | 0.331 E-score

Row | Sequence | binding signal
25 | GGTAGTCA | 0.192 E-score
26 | ACATGACC | 0.104 E-score
27 | ACTACCAA | 0.257 E-score
28 | GATTTACC | 0.187 E-score
29 | AGAAATAG | 0.326 E-score
30 | TAAACTAA | 0.234 E-score
31 | CTCTACAA | 0.00826 E-score
32 | ATAGGTAC | 0.257 E-score
33 | CCGGACAA | -0.145 E-score
34 | AAAAGTGG | 0.0303 E-score
35 | CGTTATCC | -0.0591 E-score
36 | GGTTATTA | 0.0524 E-score
37 | AGCGACCT | 0.06 E-score
38 | AACATATA | 0.208 E-score
39 | AACTAGCG | 0.256 E-score
40 | CGGAGTCC | -0.199 E-score
41 | CCGTACTC | 0.0243 E-score
42 | ATCTCTAA | 0.106 E-score
43 | GTGGTAGA | 0.433 E-score
44 | ACTTTTGA | 0.0573 E-score
45 | AGTACTGG | 0.0209 E-score
46 | GATATGGA | 0.0314 E-score
47 | AGGCCGGA | -0.102 E-score
48 | AACGTCGC | 0.0434 E-score

Row | Sequence | binding signal
49 | TAACTCCA | 0.0761 E-score
50 | ATGGTGAA | 0.0706 E-score
51 | ACTAGTAC | 0.393 E-score
52 | AGCTAGTA | 0.336 E-score
53 | AAATAGCA | 0.0458 E-score
54 | AACGAGAG | -0.0985 E-score
55 | ACGTTCAC | 0.0772 E-score
56 | CAGTATTA | 0.188 E-score
57 | CTACCTAA | 0.174 E-score
58 | CATCTGAA | -0.0216 E-score
59 | CTACTGAA | 0.098 E-score
60 | ATTAGGAA | -0.056 E-score
61 | CTTATTAA | 0.117 E-score
62 | AAAGATAC | 0.0421 E-score
63 | GTCACAAA | 0.0798 E-score
64 | AAACTGTT | -0.043 E-score
65 | TATCTACA | 0.361 E-score
66 | GGTAGTGA | 0.144 E-score
67 | AATAGAAA | 0.388 E-score
68 | AAAATAGT | 0.404 E-score
69 | ACCAGACG | -0.153 E-score
70 | AGGTTGCG | -0.0431 E-score
71 | GAAAGATA | 0.329 E-score
72 | CACTAGAA | 0.304 E-score

Row | Sequence | binding signal
73 | ACGGAAGG | -0.162 E-score
74 | CTCTATAA | 0.0363 E-score
75 | ACTAAAAA | 0.26 E-score
76 | AGACAATA | 0.0922 E-score
77 | GGAGAAAC | -0.116 E-score
78 | AATCTACA | 0.365 E-score
79 | GCTCACTA | 0.0154 E-score
80 | CTACAGTA | 0.235 E-score
81 | TACCCTCA | -0.129 E-score
82 | CCAGTAGA | 0.176 E-score
83 | ACTAGTCT | 0.215 E-score
84 | ATACAAAG | 0.17 E-score
85 | AAAACTAC | 0.433 E-score
86 | TGAGAAAA | 0.154 E-score
87 | CAGTATGC | -0.144 E-score
88 | AAAACTGG | 0.0097 E-score
89 | ACTAATTG | 0.189 E-score
90 | ATCTAGTC | 0.287 E-score
91 | GAAGAAAC | 0.108 E-score
92 | ATAGTTAA | 0.327 E-score
93 | ATATATAC | 0.367 E-score
94 | GATAAATA | 0.323 E-score
95 | CAAATCTG | -0.15 E-score
96 | AATTTTAG | 0.259 E-score

Row | Sequence | binding signal
97 | GGTCCGAC | -0.143 E-score
98 | CATGTACC | 0.227 E-score
99 | ACTACTGC | 0.113 E-score
100 | CAATTTAC | 0.357 E-score
101 | CGTTTCAG | -0.0327 E-score
102 | AGTAATAG | 0.355 E-score
103 | GCATCCGC | -0.147 E-score
104 | CACTTATA | 0.281 E-score
105 | GCTAGGTA | 0.145 E-score
106 | ACGTGAGC | -0.0668 E-score
107 | CCCTAGCG | -0.135 E-score
108 | GGATATAC | 0.288 E-score
109 | GATAAGTA | 0.238 E-score
110 | GCGGTTAA | 0.123 E-score
111 | GCCGCGCA | -0.14 E-score
112 | AGAGATAC | 0.166 E-score
113 | CTACTTTC | 0.275 E-score
114 | GTGCGGGA | -0.196 E-score
115 | TACATACA | 0.253 E-score
116 | ACTTGTTC | 0.195 E-score
117 | GAATCGGA | -0.078 E-score
118 | ACTATAGG | 0.148 E-score
119 | CAACTATC | 0.156 E-score
120 | AGTATCTA | 0.351 E-score

Row | Sequence | binding signal
121 | ATCTACCG | 0.394 E-score
122 | CTCTACGA | 0.107 E-score
123 | TAGGGGGA | -0.143 E-score
124 | TAAAACGA | 0.027 E-score
125 | GAAAAATA | 0.273 E-score
126 | AATAATAA | 0.371 E-score
127 | CCGAAAAC | 0.168 E-score
128 | AAGAAAGA | 0.0949 E-score
129 | TCGATCAA | 0.27 E-score
130 | ATTGCTGG | 0.137 E-score
131 | GGAGGAAC | -0.069 E-score
132 | AATGACAT | 0.115 E-score
133 | CGCTACTA | 0.326 E-score
134 | CAAATATG | 0.161 E-score
135 | AAAACTTG | -0.0585 E-score
136 | GAACGGGA | -0.108 E-score
137 | AACAGCTC | 0.087 E-score
138 | ACTATACT | 0.0926 E-score
139 | AAGGCAGC | 0.0072 E-score
140 | AGTTACAG | 0.193 E-score
141 | ATTTTCTA | 0.379 E-score
142 | GACTATCA | -0.147 E-score
143 | CTATATTA | 0.355 E-score
144 | GCGAATAC | 0.0221 E-score

Row | Sequence | binding signal
145 | CTACCCGC | -0.0513 E-score
146 | ACAAACTC | 0.00994 E-score
147 | AATCTAAC | 0.199 E-score
148 | CTTGACGA | -0.14 E-score
149 | AATATTAC | 0.284 E-score
150 | GTCAATTA | 0.163 E-score
151 | ACACTACC | -0.0628 E-score
152 | GAGGTAGA | 0.334 E-score
153 | GGCAAGTA | 0.0714 E-score
154 | TATATCGA | 0.314 E-score
155 | CAATATTC | 0.186 E-score
156 | GTCGGAAC | 0.0505 E-score
157 | GCAGATAC | -0.00726 E-score
158 | ACATAGAG | -0.0925 E-score
159 | ACTAAATA | 0.354 E-score
160 | AAGAGTAG | 0.212 E-score
161 | ACTAGCTA | 0.397 E-score
162 | GAACCGAA | 0.00912 E-score
163 | CTAGTAGA | 0.382 E-score
164 | CTTAATAC | 0.0879 E-score
165 | AAACTAAC | 0.308 E-score
166 | CCTATCGA | 0.117 E-score
167 | ACTACGAA | 0.163 E-score
168 | ATTTAGTA | 0.4 E-score
